According to the supplement of paper PMC12636033:
± gives the standard deviation of the averaged measurements. Whole data set: some 33,000 sequences, median “E-score (rank enrichment, -0.5 to 0.5)” near -0.0043, cut for the highest 2% near 0.24. For the sample, the highest values were picked, then their nearest neighbours and some sequences at random.

test system: 2Sp-muMax20 (muMax20 with two 2,6-bis(methyl)pyridine Cys staples); assay: PBM 8-mer E-score (E-score (rank enrichment, -0.5 to 0.5)); higher = stronger preferential binding
Experimental: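 Protein binding microarray (universal PBM chip covering all 10-mers in fixed probe flanks) with chemically synthesized human Max(13-93) bHLH-LZ analogs (not full-length Max) bearing noncanonical residues (hArg, Tha, Aib, Nle at 65) and aromatic Cys staples. Read-out per 8-mer (and its reverse complement): E-score (rank-based enrichment, -0.5 to 0.5) and Z-score of median probe intensity.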

Sequence	PBM 8-mer E-score
TGGGGGAA	0.0001 ± 0.016
CACGGCGC	-0.0163 ± 0.17
GAAAATTA	0.291 ± 0.063
CACACGTA	0.0876 ± 0.11
ACATAATG	0.193 ± 0.064
ACTATTAT	0.142 ± 0.1
GATGTTTA	0.0541 ± 0.02
CCACGTAC	0.0687 ± 0.048
CTGATTCA	-0.006 ± 0.016
GGCCCATA	-0.0969 ± 0.099
ATGGGCAG	0.0154 ± 0.02
AACTGTAT	0.104 ± 0.043
AACATATA	0.269 ± 0.036
GTTGAAGA	0.0675 ± 0.033
CAATGGCG	0.02 ± 0.0014
AAAAGGTG	-0.103 ± 0.028
AGCATGCT	0.332 ± 0.036
GCCCCAAA	0.188 ± 0.0029
AGCATGAC	0.243 ± 0.051
ATATTAAA	0.2641 ± 0.001
AACATGCA	0.205 ± 0.17
AATTATAA	0.3 ± 0.026

Sequence	PBM 8-mer E-score
CGAGGAAC	-0.084 ± 0.029
CATGCAAG	0.103 ± 0.05
AGAGCCAA	0.00188 ± 0.0012
CTCCCCAG	0.191 ± 0.064
GTATTGGA	0.0561 ± 0.061
CAAATGTA	0.188 ± 0.012
AACCATTG	-0.145 ± 0.014
CCTCCCCA	0.31 ± 0.028
GAGAGCAA	-0.127 ± 0.12
CACACGTG	0.384 ± 0.019
ACGCCTTC	-0.0956 ± 0.053
ACTGATTA	0.0334 ± 0.067
GGAATTTA	-0.0803 ± 0.093
GTAGCTTA	0.179 ± 0.047
CTAATATA	0.1721 ± 0.00093
ACAATAAA	0.256 ± 0.012
CTGTGAAA	-0.00932 ± 0.11
CATATAGG	0.145 ± 0.0097
CTGCATTA	0.107 ± 0.025
CGTGCACG	0.338 ± 0.0045
AGCGTGCG	0.178 ± 0.02
GGGATAAA	0.0538 ± 0.03

Sequence	PBM 8-mer E-score
AGAACACC	0.0163 ± 0.039
CCCGCACA	-0.141 ± 0.011
ACGCGCGC	0.206 ± 0.0084
AAATATTA	0.28 ± 0.067
AAGTGGGG	0.1713 ± 0.001
AATCAACC	0.157 ± 0.047
ATGTGGCG	0.0809 ± 0.017
GGCCCAAA	-0.117 ± 0.027
GCATCCAC	0.0775 ± 0.049
CGGCCAGC	-0.103 ± 0.0057
TCAGGTCA	-0.126 ± 0.038
ACTTTCCC	-0.0248 ± 0.091
GGCTTGTA	0.22 ± 0.043
AAATAACG	0.289 ± 0.022
AGATTGGA	0.0807 ± 0.089
AACCCACC	0.267 ± 0.025
ATAGGGGA	0.138 ± 0.033
ATACCATC	0.237 ± 0.021
AAACTCGT	-0.0113 ± 0.038
CCCCTTCC	-0.00527 ± 0.1
AGAAACCG	-0.0327 ± 0.035
TCACGTAA	-0.0172 ± 0.028

Sequence	PBM 8-mer E-score
GTCGGCAC	-0.0877 ± 0.06
AGCTGGGA	-0.08 ± 0.019
CAAATGCA	0.064 ± 0.011
ATACCATG	0.102 ± 0.057
CTTGTATC	0.141 ± 0.019
GTGTCATA	0.248 ± 0.042
CGAGCGTC	-0.00097 ± 0.042
AATCGATT	0.0682 ± 0.041
CATTTATA	0.141 ± 0.023
ACGCTACA	0.161 ± 0.04
CACGCGCC	0.262 ± 0.027
ATTTGTTA	0.228 ± 0.064
TCTTCGCA	0.0987 ± 0.026
TCCTTTAA	0.0188 ± 0.023
GGAGCAAA	0.0658 ± 0.024
AAATAACA	0.182 ± 0.057
TTATATAA	0.282 ± 0.044
AAATAGGC	0.0753 ± 0.026
CATAATAA	0.0619 ± 0.015
CTATTATA	0.0957 ± 0.01
AAAAGCGC	0.236 ± 0.064
CATGCTGA	0.235 ± 0.031
